# Among all 39,000 compounds or so, about 1,500 (3.8%) were called active. For the sample, actives were picked, then their nearest neighbours and some compounds at random.
# Tested on: HSkMC (human skeletal muscle cells)
# Assay: cytotoxicity call (relative viability < 0.9)
# Conditions: 10 µM
row,Compound,cytotoxicity call
1,C[C@H](O)C#Cc1ccc2c(c1)O[C@H](CN(C)C(=O)Nc1ccccc1)[C@@H](C)CN([C@@H](C)CO)S2(=O)=O,inactive
2,C[C@H]1CN([C@@H](C)CO)C(=O)c2c(c3ccccc3n2C)-c2ccccc2CO[C@@H]1CN(C)C(=O)Nc1cccc(Cl)c1Cl,active
3,C[C@@H]1CN([C@@H](C)CO)C(=O)Cc2cc(NC(=O)C3CCCCC3)ccc2O[C@H]1CN(C)S(C)(=O)=O,inactive
4,C[C@H](CO)N1C[C@H](C)[C@@H](CN(C)S(=O)(=O)c2cn(C)cn2)Oc2ccc(NC(=O)NC3CCCCC3)cc2C1=O,inactive
5,Cc1cccc(-n2cc(CN)cn2)c1,inactive
6,COCC(=O)N1CC[C@]2(CC1)CN([C@H](CO)c1c2c2ccc(cc2n1C)OC)C(=O)Nc1ccccc1F,inactive
7,O=C1C=CC(O)(/C=C/C(=O)O[C@@H]2[C@@H](O)[C@H](Oc3ccc(O)cc3)O[C@H](CO)[C@H]2O)C=C1,inactive
8,C[C@H](CO)N1C[C@H](C)[C@H](CN(C)C(=O)Cc2ccncc2)Oc2cc(C#CC3(O)CCCC3)ccc2S1(=O)=O,inactive
9,[N-]=[N+]=Nc1ccccc1[C@H]1OC(c2ccc(OCCCO)cc2)=N[C@@]1(CCS(=O)(=O)c1ccccc1)C(=O)N1CCCCC1,inactive
10,C[C@H](CO)N1C[C@H](C)[C@@H](CN(C)C(=O)Nc2cccc3ccccc23)Oc2ccc(NC(=O)Nc3ccc(F)cc3)cc2C1=O,inactive
11,C[C@@H]1CCCCO[C@@H](CN(C)S(=O)(=O)c2ccc(Cl)cc2)[C@H](C)CN([C@@H](C)CO)C(=O)c2cc(NS(=O)(=O)c3cccs3)ccc2O1,inactive
12,Cc1noc(C)c1S(=O)(=O)Nc1cccc2c1O[C@@H](CN(C)Cc1ccc3c(c1)OCO3)[C@@H](C)CN([C@@H](C)CO)C2=O,inactive
13,O=C(C[C@H]1CC[C@@H]2[C@H](COC[C@H](O)CN2C(=O)c2ccccc2)O1)NCCCN1CCOCC1,inactive
14,C[C@H](CO)N1C[C@H](C)[C@H](CN(C)Cc2ccc(Cl)c(Cl)c2)Oc2ccc(NS(=O)(=O)c3ccc(F)cc3)cc2C1=O,inactive
15,C[C@H]1CN([C@@H](C)CO)C(=O)c2cc(NC(=O)Nc3ccc(C(F)(F)F)cc3)ccc2O[C@@H]1CN(C)S(=O)(=O)c1ccc(F)cc1,inactive
16,Cc1noc(C)c1S(=O)(=O)Nc1ccc2c(c1)C(=O)N([C@@H](C)CO)C[C@H](C)[C@H](CN(C)S(=O)(=O)c1cccs1)O2,inactive
17,C[C@@H]1CCCCO[C@H](CN(C)Cc2ccc(C(F)(F)F)cc2)[C@@H](C)CN([C@H](C)CO)C(=O)c2cc(NC(=O)NC3CCCCC3)ccc2O1,inactive
18,C[C@@H]1CN([C@H](C)CO)C(=O)Cc2cc(NS(C)(=O)=O)ccc2O[C@H]1CN(C)S(=O)(=O)c1ccc(F)cc1,inactive
19,CCOC(=O)c1c(CN2CCN(Cc3ccccc3)CC2)n(-c2ccccc2)c2cc(Br)c(OC)cc12,inactive
20,C[C@H]1CCCCO[C@H](CN(C)CC2CC2)[C@@H](C)CN([C@@H](C)CO)C(=O)c2cc(NC(=O)Nc3ccc(C(F)(F)F)cc3)ccc2O1,inactive
21,COc1ccc(CN(C)C[C@@H]2Oc3c(NC(=O)Nc4ccc(C(F)(F)F)cc4)cccc3C(=O)N([C@@H](C)CO)C[C@H]2C)cc1,active

row,Compound,cytotoxicity call
1,C[C@H](CO)N1C[C@H](C)[C@@H](CN(C)S(=O)(=O)c2ccc(Cl)cc2)Oc2ccc(NC(=O)CCN3CCOCC3)cc2C1=O,inactive
2,Cc1noc(C)c1S(=O)(=O)Nc1ccc2c(c1)C(=O)N([C@H](C)CO)C[C@@H](C)[C@H](CN(C)S(=O)(=O)c1cn(C)cn1)OCCCC[C@@H](C)O2,inactive
3,C[C@@H]1CN([C@@H](C)CO)C(=O)c2cc(NC(=O)CCC(F)(F)F)ccc2O[C@@H](C)CCCCO[C@H]1CN(C)C(=O)Nc1cccc2ccccc12,active
4,Cc1ccc(-c2c[nH]c(=S)[nH]2)cc1,inactive
5,C[C@@H]1CN([C@H](C)CO)C(=O)c2cc(NC(=O)Cn3cnnn3)ccc2O[C@H]1CN(C)C(=O)Nc1ccc2c(c1)OCO2,inactive
6,C[C@@H]1CN([C@@H](C)CO)C(=O)c2cc(NS(=O)(=O)c3ccc(Cl)cc3)ccc2O[C@@H](C)CCCCO[C@H]1CN(C)CC1CCCCC1,inactive
7,O=C(C[C@H]1CC[C@@H]2[C@H](COC[C@H](O)CN2C(=O)Nc2cccc(Cl)c2)O1)NCCCN1CCOCC1,inactive
8,C[C@H]1CCCCO[C@H](CN(C)C(=O)Nc2ccc(C(F)(F)F)cc2)[C@@H](C)CN([C@@H](C)CO)C(=O)c2cc(NS(=O)(=O)c3ccccc3)ccc2O1,active
9,O=C(CCCCCCC(=O)Nc1ccc([C@H]2O[C@@H](CN3CCCCCCC3)C[C@H](c3ccccc3)O2)cc1)NO,inactive
10,Clc1ccc(COC(Cn2ccnc2)c2ccc(Cl)cc2Cl)c(Cl)c1.O=[N+]([O-])O (stereo not drawn),inactive
11,C[C@@H]1CN([C@H](C)CO)C(=O)c2cc(NS(=O)(=O)c3cccs3)ccc2O[C@@H]1CN(C)Cc1ccc(-c2ccccc2)cc1,active
12,CN(C)CC[C@H](CSc1ccccc1)Nc1ccc(S(=O)(=O)NC(=O)c2ccc(N3CCN(Cc4ccccc4-c4ccc(Cl)cc4)CC3)cc2)cc1[N+](=O)[O-],inactive
13,CCO[C@@H]1OC(C(=O)N2CCOCC2)=C[C@H](c2coc3ccccc3c2=O)[C@H]1CCCOC(=O)NCCCCCC(=O)NO,inactive
14,O=C(CN1CCOCC1)NCC[C@H]1CC[C@H](NC(=O)c2ccccc2F)[C@H](CO)O1,inactive
15,C[C@@H]1CN([C@@H](C)CO)C(=O)c2cc(NC(=O)Nc3ccc(F)cc3)ccc2O[C@H]1CN(C)Cc1ccc(C(F)(F)F)cc1,active
16,N#C[C@@H]1[C@H](c2ccc(C#Cc3ccccn3)cc2)[C@@H](CO)N1C(=O)CN1CCOCC1,inactive
17,C=C(C)C(=O)N1CCC=CC1=O,active
18,C[C@@H]1CN([C@H](C)CO)S(=O)(=O)c2ccc(C#Cc3ccncc3)cc2O[C@@H]1CN(C)C(=O)C1CCC1,inactive
19,CCN1C(=O)[C@H]2[C@H](O)CS[C@H]2C1=O,inactive
20,C[C@@H]1CN([C@H](C)CO)C(=O)c2cc(NC(=O)Nc3ccccc3)ccc2O[C@@H]1CN(C)Cc1ccc(-c2ccccc2)cc1,inactive
21,Cc1ccc(S(=O)(=O)N(C)C[C@@H]2Oc3ccc(NS(=O)(=O)c4ccc(F)cc4)cc3CC(=O)N([C@@H](C)CO)C[C@@H]2C)cc1,inactive

row,Compound,cytotoxicity call
1,COCC(=O)N1C[C@@H](C)[C@H](OC)CN(C)C(=O)c2ccc(NC(=O)Nc3cccc(F)c3)cc2OC[C@H]1C,inactive
2,CCCNC(=O)N(C)C[C@@H]1Oc2cc(C#Cc3cccc(F)c3)ccc2S(=O)(=O)N([C@@H](C)CO)C[C@@H]1C,inactive
3,CCC(=O)N1Cc2cc(C(=O)Nc3nccs3)nc(-c3cccc(-c4ccccc4OC)c3)c2[C@H]1CCO,active
4,C[C@@H]1CCCCO[C@@H](CN(C)Cc2ccc(C(F)(F)F)cc2)[C@H](C)CN([C@H](C)CO)C(=O)c2cc(NC(=O)Cc3ccccc3)ccc2O1,active
5,Cc1ccc(S(=O)(=O)Nc2ccc3c(c2)C(=O)N([C@H](C)CO)C[C@@H](C)[C@@H](CN(C)Cc2ccc(C(F)(F)F)cc2)OCCCC[C@H](C)O3)cc1,inactive
6,COCCCN1C(=O)[C@@]2(Cc3ccccc31)c1ccccc1C(=O)N(Cc1ccccc1)[C@H]2c1ccc(CO)cc1,inactive
7,COC[C@@H](C)NC(=O)C1CN(C(C)=O)C1,inactive
8,Cc1coc2c1C(=O)C(=O)c1c-2ccc2c1CCCC2(C)C,active
9,COc1cccc(NC(=O)N(C)C[C@H]2Oc3cc(C#Cc4ccncc4)ccc3S(=O)(=O)N([C@@H](C)CO)C[C@@H]2C)c1,active
10,CNc1ccc(-c2nc(N3CCOCC3)c3sc(CN(C)c4ncc(C(=O)NO)cn4)cc3n2)cn1,active
11,C[C@H]1CCCCO[C@H](CN(C)C(=O)Nc2ccc(F)cc2)[C@@H](C)CN([C@@H](C)CO)C(=O)c2cc(NC(=O)CCC(F)(F)F)ccc2O1,inactive
12,C[C@H](CO)N1C[C@H](C)[C@@H](CN(C)S(=O)(=O)c2ccc(F)cc2)Oc2c(NC(=O)Nc3ccc(C(F)(F)F)cc3)cccc2C1=O,inactive
13,COc1ccc2c(c1)/C(=N\O)C(=O)N2,inactive
14,C[C@H](CO)N1C[C@H](C)[C@H](CN(C)C(=O)NC2CCCCC2)OCCCC[C@H](C)Oc2ccc(NC(=O)Nc3ccc4c(c3)OCO4)cc2C1=O,inactive
15,C[C@@H]1CN([C@H](C)CO)C(=O)CCCn2nncc2CO[C@@H]1CN(C)Cc1ccc(C(=O)Nc2ccccc2N)cc1,inactive
16,C[C@H](NC(=O)[C@@H](Cc1ccc2ccccc2c1)NC(=O)[C@@H](C)N)C(=O)N[C@@H](Cc1c[nH]c2ccccc12)C(=O)N[C@H](Cc1ccccc1)C(=O)N[C@@H](CCCCN)C(N)=O,inactive
17,COc1ccc(NC(=O)Nc2ccc3c(c2)C(=O)N([C@@H](C)CO)C[C@@H](C)[C@H](CN(C)C(=O)Nc2cccc4ccccc24)O3)cc1,inactive
18,C[C@H](CO)N1C[C@H](C)[C@@H](CN(C)C(=O)Nc2ccc(F)cc2)Oc2ccc(NC(=O)C3CC3)cc2CC1=O,inactive
19,O=C(O)C1CCC1,inactive
20,C[C@@H]1CN([C@H](C)CO)C(=O)c2cc(Br)cnc2O[C@@H]1CN(C)S(=O)(=O)c1ccc(F)cc1,inactive
21,COc1ccc(CN(C)C[C@@H]2OCCCC[C@H](C)Oc3ccc(NC(=O)Nc4ccc(C(F)(F)F)cc4)cc3C(=O)N([C@@H](C)CO)C[C@H]2C)cc1,active

# Reference: the antibiotic and cytotoxicity screens of Wong et al. (2023)
